High-throughput results: PubChem, National Center for Advancing Translational Sciences (NCATS)
The list is not random: actives were taken first. Their share in the collection is about 10%.
GPT2 inhibitor: inhibitors of human GPT2 alanine aminotransferase. Potency, µM (titrated, usually from 57.7 µM), hits mostly inhibitors. 100,000 compounds, 0.25% hits. Q8TD30. Recombinant GPT2, coupled pyruvate oxidase/HRP Amplex Red fluorescence; note: nearly all actives have a fitted effect of over 60% in size
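GPT2 10ng/uL, a-KG 250uM, L-Ala 2mM, HEPES pH7.5 + 0.0001% Tween; 30 min RT. Then Amplex mix (PO/HRP/ThPP), 30 min RT dark, fluorescence. AOA 50uM used as positive control.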
hNpr1 antagonist: human Npr1 receptor antagonism. AID 1347048. HEK293 hNpr1 GloSensor cGMP, ANP-stimulated luminescence. Potency, µM (titrated, usually from 46.3 µM), actives largely listed as inhibitors. P16066. 76,000 compounds, 1.6% hits; calls by dose curve; note: nearly all actives have a fitted effect of over 60% in size
Target sequence (P16066 whole entry, looked up): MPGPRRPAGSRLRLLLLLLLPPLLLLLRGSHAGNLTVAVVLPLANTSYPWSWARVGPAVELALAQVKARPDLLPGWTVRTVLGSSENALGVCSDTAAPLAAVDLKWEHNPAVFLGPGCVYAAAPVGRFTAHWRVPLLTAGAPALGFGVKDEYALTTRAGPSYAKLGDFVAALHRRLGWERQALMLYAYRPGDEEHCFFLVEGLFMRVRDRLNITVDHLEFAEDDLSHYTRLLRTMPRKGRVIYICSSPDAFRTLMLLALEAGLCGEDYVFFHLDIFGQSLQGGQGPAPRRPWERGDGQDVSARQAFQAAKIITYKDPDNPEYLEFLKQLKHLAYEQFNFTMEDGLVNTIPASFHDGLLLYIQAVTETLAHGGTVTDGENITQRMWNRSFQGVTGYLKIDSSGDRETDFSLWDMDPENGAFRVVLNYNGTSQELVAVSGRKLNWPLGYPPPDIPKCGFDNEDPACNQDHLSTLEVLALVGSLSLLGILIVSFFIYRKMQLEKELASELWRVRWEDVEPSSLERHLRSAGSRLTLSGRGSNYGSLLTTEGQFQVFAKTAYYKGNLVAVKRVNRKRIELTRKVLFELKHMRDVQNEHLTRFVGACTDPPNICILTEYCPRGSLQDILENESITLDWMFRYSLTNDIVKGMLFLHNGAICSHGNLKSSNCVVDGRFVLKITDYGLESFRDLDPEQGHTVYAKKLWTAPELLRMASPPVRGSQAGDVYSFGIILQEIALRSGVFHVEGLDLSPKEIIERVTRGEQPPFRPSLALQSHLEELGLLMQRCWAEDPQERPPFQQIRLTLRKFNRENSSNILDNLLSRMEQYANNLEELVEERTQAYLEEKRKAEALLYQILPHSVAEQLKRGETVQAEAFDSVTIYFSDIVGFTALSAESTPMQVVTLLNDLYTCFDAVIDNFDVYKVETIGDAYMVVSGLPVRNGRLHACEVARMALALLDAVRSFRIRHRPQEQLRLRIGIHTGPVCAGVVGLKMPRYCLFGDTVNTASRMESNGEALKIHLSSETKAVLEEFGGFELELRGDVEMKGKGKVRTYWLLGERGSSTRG
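HEK293 cells stably expressing human Npr1 and cGMP GloSensor pGS-40F, loaded 2 h with 2% GloSensor reagent, given compound 30 min at room temperature. Luminescence read before and 20 min after 0.1 nM hNppA.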
Luciferase inh: Photinus pyralis luciferase inhibition. P08659. purified P. pyralis luciferase, luminescence, biochemical. Potency, µM (titrated, usually from 115 µM), hits mostly inhibitors. 76,000 compounds, 2.5% hits; note: nearly all actives have a fitted effect of over 65% in size
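FLuc 10nM, D-luciferin 10uM, ATP 10uM, Mg acetate 10mM, Tris acetate pH 7.5, Tween/BSA; cpd qHTS; enzyme added last; CCD luminescence.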
HEK293 tox: cytotoxic compounds in HEK 293 cells; 94,000 compounds, 6.6% hits; Potency, µM (top dose mostly 115 µM), actives largely listed as inhibitors; HEK 293 viability, ATP luminescence (CellTiter-Glo), 48-72 h; AID 1345083; note: nearly all actives have a fitted effect of over 60% in size
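HEK 293 cells at 250 cells/well were exposed to compounds by pintool transfer for 48 or 72 hr at 37 degree Celsius, 5% CO2. Viability was read as ATP-coupled luminescence with CellTiter-Glo after 10 min at room temperature.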
3T3 cytotox: NIH 3T3 cell cytotoxicity; Potency, µM (highest dose often 96.7 µM), usual class: inhibitors; NIH 3T3 viability, CellTiter-Glo ATP luminescence, 48-72 h; 94,000 compounds, 4.3% hits; note: nearly all actives have a fitted effect of over 55% in size
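Mouse fibroblast NIH 3T3 cells, 400 per well, received compound via pintool and were incubated for 48 or 72 hr prior to CellTiter-Glo ATP luminescence measurement.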
Each line names hits and unclear results; the compound was inactive in the other large screens; ! = not active in a repeat. Unless noted, calls come from the whole dose curve; as a rule, active = well fitted curve in the direction sought with a large enough effect; inconclusive = small, poorly fitted or top-dose-only effect, or another doubt; inactive = no such curve, though single readings can be large; an effect the other way counts as inactive or inconclusive.

COc1ccccc1-c1cccc(C(=O)O)c1	none (no result: hNpr1 antagonist, Luciferase inh)
COc1cccc(-c2cc(C3CCN(C(=O)Nc4ccccc4C(F)(F)F)CC3)[nH]n2)c1	HEK293 tox 22µM, 3T3 cytotox 32µM
Cc1nn2c(c1-c1ccccc1N1CCCC1)N(C(=O)c1cc3ccccc3n1C)CCC2	HEK293 tox 50µM, 3T3 cytotox 35µM
CC(=O)Nc1cccc(-c2ccc3c(n2)CN(Cc2nc4ccccc4s2)C(=O)CO3)c1	Luciferase inh inconclusive, HEK293 tox inconclusive, 3T3 cytotox inconclusive
CC(NC(=O)C1(c2ccc(NS(C)(=O)=O)cc2)CCCCC1)c1ccc(F)cc1 (stereo not given)	GPT2 inhibitor inconclusive, HEK293 tox inconclusive
CCNC(=O)N1C[C@@H](F)[C@@H](OCc2nc3ccc(C)cc3[nH]2)C1	Luciferase inh 63µM
OC(c1ccc2c(c1)CCO2)c1nc(Nc2cccc(C(F)(F)F)c2)n[nH]1 (stereo not given)	GPT2 inhibitor inconclusive, HEK293 tox 70.8µM, 3T3 cytotox inconclusive
O=C(CCC1CCCN(S(=O)(=O)c2ccccc2F)C1)NC1CCCCC1 (stereo not given)	hNpr1 antagonist inconclusive, HEK293 tox 32µM
COc1ccc(S(=O)(=O)N2CCC(F)(c3nc(-c4ccncc4)no3)CC2)cc1	HEK293 tox inconclusive, 3T3 cytotox inconclusive (no result: hNpr1 antagonist, Luciferase inh)
O=C(C1CCN(Cc2ccccc2-c2ccccc2F)CC1)N1CCC(Cc2ccccc2)CC1	HEK293 tox 35µM, 3T3 cytotox 35µM (no result: GPT2 inhibitor, hNpr1 antagonist, Luciferase inh)
CCOc1ccccc1NC(=O)Cn1c(-c2ccccc2)nc(C)cc1=O	HEK293 tox inconclusive
O=C(NCc1ccc(F)cc1)C1CCCN(Cc2cccc(-c3ccc(F)cc3F)c2)C1 (stereo not given)	HEK293 tox inconclusive, 3T3 cytotox 45µM (no result: hNpr1 antagonist, Luciferase inh)
O=C(Nc1cccc(Cl)c1)C1=NO[C@@H]2CN(Cc3cccnc3)C[C@H]12	hNpr1 antagonist inconclusive, HEK293 tox inconclusive, 3T3 cytotox inconclusive
N#Cc1cccc(C(=O)N2CCNc3cnc(Nc4cccc(F)c4)nc3C2)c1	hNpr1 antagonist 28.2µM, HEK293 tox inconclusive, 3T3 cytotox inconclusive
COc1ncc(CN2CCC3(CC2)OC(=O)N(Cc2ccccc2)C3(C)c2ccccc2)cn1 (stereo not given)	HEK293 tox inconclusive
O=C(Nc1cccc(-c2nnc3n2CCCC3)c1)Nc1ccccc1F	none
Cc1cc(C(=O)NCC2Cn3cccc3CN2Cc2ccccc2)n[nH]1 (stereo not given)	Luciferase inh inconclusive, HEK293 tox inconclusive
Clc1ccc(C2Cn3nnc(-c4nc(C5CCCCC5)no4)c3CO2)cc1 (stereo not given)	GPT2 inhibitor inconclusive, hNpr1 antagonist inconclusive, 3T3 cytotox inconclusive
COc1ccc(-c2cc(N3CCCC(NC(=O)c4cc(C)ccc4C)C3)n[nH]2)cc1 (stereo not given)	GPT2 inhibitor inconclusive, HEK293 tox inconclusive, 3T3 cytotox 32µM
O=C(c1cc2ccccc2[nH]1)N1CCC(c2noc(C3CC3)n2)C1 (stereo not given)	hNpr1 antagonist inconclusive, Luciferase inh 28µM, HEK293 tox inconclusive, 3T3 cytotox inconclusive
Cc1ccc(-c2cccc(CN3CCCC(c4nc5ccc(F)cc5c(=O)[nH]4)C3)c2)c(C)c1 (stereo not given)	HEK293 tox 32µM!, 3T3 cytotox 40µM
CCn1cc(-c2ccc(Cl)cc2)cc1C(=O)NCC1CCCO1 (stereo not given)	Luciferase inh inconclusive, HEK293 tox inconclusive
COc1cccc(-c2ccnc3nc(-c4cccs4)nn23)c1	Luciferase inh 16µM, HEK293 tox inconclusive, 3T3 cytotox inconclusive
CN1CC2(CCN(c3nc(-c4ccccc4)no3)CC2)CC(c2ccccc2)C1=O (stereo not given)	Luciferase inh inconclusive, HEK293 tox inconclusive, 3T3 cytotox inconclusive
O=C(c1nc(-c2cccc(C(F)(F)F)c2)c2ccccn12)N1CCCC1	HEK293 tox 40µM, 3T3 cytotox inconclusive
Clc1ccccc1Nc1cnc2ccc(N3CCOCC3)nn12	GPT2 inhibitor inconclusive, hNpr1 antagonist inconclusive, HEK293 tox inconclusive, 3T3 cytotox inconclusive
COc1ccccc1CNC(=O)C[C@@H]1CCNC[C@@H]1Cc1cc(CSc2ccccc2)on1	HEK293 tox inconclusive, 3T3 cytotox 79µM
COc1ccc(-c2cc(N3CCCC(NC(=O)c4cccc(C#N)c4)C3)n[nH]2)cc1 (stereo not given)	Luciferase inh 20µM, HEK293 tox inconclusive, 3T3 cytotox inconclusive
